Screens from PubChem.
Many of the other results were omitted from the sample, so hits are more common in it than they were.
NPSR antagonist: qHTS Assay for Antagonists of the Neuropeptide S Receptor: cAMP Signal Transduction. CHO-NPSR cells, cAMP TR-FRET, antagonist mode. Potency, µM (titrated, usually from 38.3 µM), hits mostly inhibitors. 220,000 compounds, 1% hits; also: nearly all actives have a fitted effect of over 50% in size
Target sequence (Q6W5P4 whole entry, looked up): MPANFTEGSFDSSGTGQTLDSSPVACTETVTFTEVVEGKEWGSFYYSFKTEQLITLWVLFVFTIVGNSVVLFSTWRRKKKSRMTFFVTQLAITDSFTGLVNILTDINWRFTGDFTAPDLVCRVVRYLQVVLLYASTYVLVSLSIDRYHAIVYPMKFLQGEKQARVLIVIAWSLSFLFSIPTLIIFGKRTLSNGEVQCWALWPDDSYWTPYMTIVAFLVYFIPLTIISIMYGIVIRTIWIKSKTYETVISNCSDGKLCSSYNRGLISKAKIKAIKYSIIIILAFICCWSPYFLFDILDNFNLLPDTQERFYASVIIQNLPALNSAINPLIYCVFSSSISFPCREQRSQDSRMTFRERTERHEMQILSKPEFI
ERK EGF block: qHTS Assay for Inhibitors of the ERK Signaling Pathway using a Homogeneous Screening Assay; Stimulation with EGF; 130,000 compounds, 0.41% hits; Potency, µM (titrated, usually from 11.5 µM), most hits filed as inhibitors; HEK293-V1b, EGF-stimulated phospho-ERK AlphaScreen; also: nearly all actives have a fitted effect of over 55% in size
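Homogeneous cell-based phospho-ERK assay: HEK293/V1b cells in 1% FBS, compound 30 min then EGF 5 min, AlphaScreen luminescence. Activity normalized between DMSO and 25 nM EGF controls; AC50 from Hill modelling.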
Of the large screens only hits and unclear results are named; the others gave an inactive call; ! = not confirmed by another sample. Calls follow the shape of the dose curve; as a rule, active = well fitted curve in the direction sought with a large enough effect; inconclusive = small, poorly fitted or top-dose-only effect, or another doubt; inactive = no such curve, though single readings can be large; an effect the other way counts as inactive or inconclusive.

CCCOc1ccc(Oc2nc(-c3ccncc3)nc3ccccc23)cc1	NPSR antagonist inconclusive
Cc1cccnc1Nc1nc(-c2ccc(O)cc2O)cs1	none (no result: ERK EGF block)
CC(C)NC(=O)N(Cc1ccccc1)Cc1cccs1	none
CCOC(=O)Cc1csc(NC(=O)c2c(O)c3c(n(CC(C)C)c2=O)CCCC3)n1	NPSR antagonist inconclusive
Cc1ccc2cc(CN(Cc3nnnn3C3CCCCC3)CC3CCCO3)c(=O)[nH]c2c1 (stereo not drawn)	none (no result: ERK EGF block)
O=c1[nH]n2c(=O)c3c([nH]c2c1N=Nc1cccc(Cl)c1)CCC3	ERK EGF block inconclusive
CCCCC(c1nnnn1C1CCCC1)N1CCN(C(=O)c2ccco2)CC1 (stereo not drawn)	none (no result: ERK EGF block)
CC1CCN(C2=C(NS(=O)(=O)c3ccccc3)C(=O)c3ccccc3C2=O)CC1	ERK EGF block 18µM
O=C(COc1cc(Cl)c(Cl)cc1Cl)Nc1ccc([N+](=O)[O-])cc1Cl	none
O=C(NC(NC(=S)Nc1ccc(Cl)cc1Cl)C(Cl)(Cl)Cl)c1cccc([N+](=O)[O-])c1 (stereo not drawn)	NPSR antagonist 10µM (no result: ERK EGF block)
CC(C)(C)c1cc(C(=O)NCCN2CCCC2)cc(C(C)(C)C)c1	none
COc1cc(C(=O)NS(=O)(=O)c2ccccc2C)ccc1Cc1cn(C)c2ccc(NC(=O)OC3CCCC3)cc12	NPSR antagonist inconclusive, ERK EGF block 28µM
CCOC(=O)C1CCN(c2nc(-c3ccccc3)nc3c2oc2ccccc23)CC1	NPSR antagonist 13µM (no result: ERK EGF block)
COc1ccc(C2=NN(C(=O)c3cccs3)C(O)(C(F)(F)F)C2)cc1 (stereo not drawn)	ERK EGF block inconclusive
CCOC(=O)C1CCN(C2=C(NS(=O)(=O)c3ccc(Cl)cc3)C(=O)c3ccccc3C2=O)CC1	ERK EGF block 32µM
COC(=O)c1sc(NC(=O)CSc2nnnn2-c2cccc(OC)c2)nc1C	none
COc1ccc(C2CC3(CC(C)(C)NC(SC)=N3)Oc3cc(O)cc(C)c32)cc1 (stereo not drawn)	none
Cc1ccc(CNCCNCCO)s1	none
C(=C\c1ccccc1)/CN1CCN(C(c2ccccc2)c2ccccc2)CC1	NPSR antagonist 13µM!, ERK EGF block inconclusive
CC(=O)NCCNc1nc(-c2ccc(N(C)C)cc2)nc2ccccc12	none (no result: NPSR antagonist)
O=C(Nc1ccc(N2CCCC2)c(Cl)c1)c1ccc([N+](=O)[O-])o1	NPSR antagonist 7.9µM, ERK EGF block inconclusive
COc1ccc(C2=NN(C(=O)c3cccs3)C(c3ccccc3O)C2)cc1 (stereo not drawn)	NPSR antagonist 10µM
COc1ccc(N2C(=O)C(Cl)=C(Oc3cccc(OC)c3)C2=O)cc1	NPSR antagonist 10µM
CSc1ncccc1C(=O)Nc1nnc(C2CC2)s1	none
O=C1CC(c2ccccc2Cl)CC(O)=C1C=Nc1ccccc1 (stereo not drawn)	ERK EGF block inconclusive
Cc1onc(-c2ccccc2)c1C(=O)Nc1ccc(S(=O)(=O)NC(C)(C)C)cc1	none
CCN(CC)S(=O)(=O)c1ccc(C2=NOC3(C2)N(C)c2ccccc2C3(C)C)cc1 (stereo not drawn)	none
CCCCCC(=O)O[C@]1(C(C)=O)CC[C@H]2[C@@H]3CCC4=CC(=O)CC[C@]4(C)[C@H]3CC[C@@]21C	NPSR antagonist 10µM (no result: ERK EGF block)
CN(C)c1cc(Cl)c2nonc2c1N	none
NS(=O)(=O)c1ccc(NC(=O)CCc2ccccc2)cc1	none (no result: ERK EGF block)
COc1cc([N+](=O)[O-])ccc1NC(=O)CCCOc1cc(C)ccc1C	none
O=c1[nH]n2c(=O)c3c([nH]c2c1N=Nc1cccc(C(F)(F)F)c1)CCCC3	NPSR antagonist 13µM
COc1cccc(CNc2ncc(Br)cc2Br)c1O	NPSR antagonist 10µM (no result: ERK EGF block)
Cn1nc(-c2ccc(Cl)cc2)c2cc(C(=O)NCC3CCCO3)sc21 (stereo not drawn)	none (no result: ERK EGF block)
COc1ccccc1NC(=O)c1cc2cc(Br)ccc2cc1O	NPSR antagonist inconclusive
FC(F)(F)c1ccccc1NC(=S)N/N=C1\CC2CC=CC12 (stereo not drawn)	none
O=C(c1cc(C(F)(F)F)cc(C(F)(F)F)c1)N1CCC[C@@]2(CCN(c3ccccc3)C2)C1	none (no result: NPSR antagonist)
O=C(O)c1cc([N+](=O)[O-])c(NCCC2=CCCCC2)c([N+](=O)[O-])c1	none
CC(C)c1ccc(-c2c(C#N)c(N)nc(SCC(=O)N3CCCCC3)c2C#N)cc1	NPSR antagonist 10µM (no result: ERK EGF block)
Cc1[nH]n(-c2ccccc2)c(=O)c1N=Nc1cccc(S(=O)(=O)N2CCOCC2)c1	none (no result: ERK EGF block)
COc1ccc2nc3cccc(OC)c3nc2c1	none
CCOC(=O)C1CCN(C(=O)c2ccccc2NS(=O)(=O)c2ccc(F)c(F)c2)CC1	none
CN1CCN(CCCNC(=O)c2cc3c(-c4ccc(Cl)cc4)nn(C)c3s2)CC1	NPSR antagonist 10µM (no result: ERK EGF block)
CC1=C(C(=O)Nc2ccccc2C)C(c2ccc(C)o2)C2=C(CCCC2=O)N1 (stereo not drawn)	none (no result: ERK EGF block)
